Measurements taken from PubChem BioAssay (Tox21).
Records with an inconclusive call do not appear. A call without a number means that no potency is given here. Unmarked numbers belong to inactive results. The source made the active and inactive calls. Unless noted, calls come from the whole dose curve; as a rule, active = well fitted curve in the direction sought with a large enough effect in the repeat runs; inconclusive = weak or mixed curves; inactive = no such curve, though single readings can be large; an effect the other way counts as inactive or inconclusive.

Columns and labels:
[1] = qHTS assay to identify small molecule antagonists of the estrogen related receptor (ERR) signaling pathway from Tox21 library - cell viability counter screen (AID 1224834); note: nearly all actives have a fitted effect of over 30% in size
Method in brief: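 Counter screen run in ERR cells (2,000 cells/well): cells pre-incubated 6 h, then treated with compounds for 17.5 h at 37 C. Fluorescence was read 30 min after CellTiter-Fluor addition.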

[2] = target: Luciferin 4-monooxygenase (Photinus pyralis) (UniProt P08659); experiment: qHTS assay to identify small molecule inhibitors of firefly luciferase (AID 1224835); note: nearly all actives have a fitted effect of over 25% in size; note: potency is the fitted concentration of half-maximal effect
Method in brief: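 Quantitative HTS format; KM concentrations of both substrates. Purified P. pyralis FLuc activity quantified from luminescence images.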

[3] = qHTS assay to identify small molecule antagonists of the constitutive androstane receptor (CAR) signaling pathway - cell viability counter screen (AID 1224837); note: series mostly up to about 92 µM; nearly all actives have a fitted effect of over 45% in size
Method in brief: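 CITCO at 50 nM final was added alongside compounds (15 concentrations) to double-stable hCAR/CYP2B6-2.2kb HepG2 cells. Following 23 hr at 37 C, cell viability was quantified by CellTiter-Fluor fluorescence intensity.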

[4] = target: Nuclear receptor subfamily 1 group I member 3 (Homo sapiens) (UniProt Q14994); experiment: qHTS assay to identify small molecule antagonists of the constitutive androstane receptor (CAR) signaling pathway (AID 1224838); note: nearly all actives have a fitted effect of over 40% in size
Method in brief: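 Inhibition of CITCO-driven (50 nM final) CYP2B6 reporter expression is measured in HepG2 cells stably carrying hCAR. Fifteen compound concentrations are applied for 24 h at 37 C, followed by luciferase luminescence.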

[5] = target: Nuclear receptor subfamily 1 group I member 3 (Homo sapiens) (UniProt Q14994); experiment: qHTS assay to identify small molecule agonists of the constitutive androstane receptor (CAR) signaling pathway (AID 1224839); note: nearly all actives have a fitted effect of over 15% in size; note: potency is the fitted concentration of half-maximal effect
Method in brief: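 In this screen, CAR-driven CYP2B6 promoter activity is measured by luminescence in HepG2-CYP2B6-hCAR cells after 24 h with test compounds and 0.75 uM PK11195 (final concentration).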

[6] = qHTS assay to identify small molecule antagonists of the estrogen related receptor signaling pathway with the pleiotropic PPARgamma coactivator (PGC) from Tox21 10K library - cell viability counter screen (AID 1224840; active = well fitted cell-killing curve with a large enough effect in the repeat runs, not every such curve was filed as active; note: nearly all actives have a fitted effect of over 40% in size)
Method in brief: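 Readout: fluorescence intensity from CellTiter-Fluor after 30 min at 37 C/5% CO2. Preceded by 17.5 h treatment of PGC/ERR cells with DMSO-dissolved compounds, added 6 h post-seeding.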

[7] = target: Thyrotropin receptor (Homo sapiens) (UniProt P16473); experiment: qHTS assay to identify small molecule agonists of the thyroid stimulating hormone receptor (TSHR) signaling pathway (AID 1224843; calls by dose curve; note: nearly all actives have a fitted effect of over 45% in size)
Method in brief: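 Using 15 concentrations per compound in triplicate, cAMP production was monitored in TSHR-HEK293 cells after 30 min compound incubation at RT; HTRF reagents followed, with fluorescence intensity recorded after 1 h.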

[8] = qHTS assay to identify small molecule antagonists of the estrogen related receptor signaling pathway with the pleiotropic PPARgamma coactivator (PGC) from Tox21 10K library (AID 1224841; call rule not given here; note: series mostly up to about 92 µM; actives are mostly falling curves and most rising ones were filed inactive; nearly all actives have a fitted effect of over 50% in size)
Method in brief: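 One-Glo luminescence, measured after half an hour at room temperature, quantified reporter output of PGC/ERR cells. These had been plated at 2,000 per well, incubated 6 h, dosed with compounds in DMSO, then kept 18 h at 37 C.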

[9] = qHTS assay to identify small molecule agonists of the estrogen related receptor signaling pathway with the pleiotropic PPARgamma coactivator (PGC) from Tox21 10K library (AID 1224842); note: nearly all actives have a fitted effect of over 15% in size
Method in brief: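 PGC/ERR reporter cells (NTP line) were seeded 2,000 per well, rested 6 h at 37 C/5% CO2, then pin-dosed with compounds in DMSO for 18 h at 37 C; luciferase read by One-Glo luminescence after 30 min at room temperature.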

[10] = qHTS assay to identify small molecule agonists of the constitutive androstane receptor (CAR) signaling pathway - cell viability counter screen (AID 1224836); note: series mostly up to about 92 µM; nearly all actives have a fitted effect of over 45% in size
Method in brief: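 Compound titrations (15 concentrations) went onto HepG2-CYP2B6-hCAR cells 4 h after seeding, alongside PK11195 at a final 0.75 uM; a 23 h, 37 C/5% CO2 incubation preceded CellTiter-Fluor viability measurement.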

Chain of Thyrotropin receptor (Homo sapiens) (P16473 whole entry, looked up): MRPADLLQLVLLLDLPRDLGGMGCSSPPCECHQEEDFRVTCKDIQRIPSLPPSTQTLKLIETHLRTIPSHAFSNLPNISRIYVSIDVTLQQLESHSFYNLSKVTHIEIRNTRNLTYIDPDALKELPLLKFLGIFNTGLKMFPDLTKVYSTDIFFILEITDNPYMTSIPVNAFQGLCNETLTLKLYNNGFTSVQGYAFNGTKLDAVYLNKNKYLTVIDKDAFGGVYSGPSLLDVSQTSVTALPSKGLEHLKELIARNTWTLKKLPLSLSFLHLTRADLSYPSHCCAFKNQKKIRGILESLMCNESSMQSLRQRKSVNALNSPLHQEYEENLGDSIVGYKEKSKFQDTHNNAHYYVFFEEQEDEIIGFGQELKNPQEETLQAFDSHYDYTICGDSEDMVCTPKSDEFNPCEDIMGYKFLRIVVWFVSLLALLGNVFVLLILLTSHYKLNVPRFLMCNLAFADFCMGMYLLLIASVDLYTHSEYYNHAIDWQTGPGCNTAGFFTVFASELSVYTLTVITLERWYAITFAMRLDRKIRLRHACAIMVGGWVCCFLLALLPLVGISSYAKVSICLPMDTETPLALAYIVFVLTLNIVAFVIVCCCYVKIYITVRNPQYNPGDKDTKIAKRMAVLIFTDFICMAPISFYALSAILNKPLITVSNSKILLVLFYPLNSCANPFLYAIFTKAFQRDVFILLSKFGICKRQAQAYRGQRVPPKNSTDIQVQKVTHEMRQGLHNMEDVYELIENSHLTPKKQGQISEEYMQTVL
Chain of Luciferin 4-monooxygenase (Photinus pyralis) (P08659 whole entry, looked up): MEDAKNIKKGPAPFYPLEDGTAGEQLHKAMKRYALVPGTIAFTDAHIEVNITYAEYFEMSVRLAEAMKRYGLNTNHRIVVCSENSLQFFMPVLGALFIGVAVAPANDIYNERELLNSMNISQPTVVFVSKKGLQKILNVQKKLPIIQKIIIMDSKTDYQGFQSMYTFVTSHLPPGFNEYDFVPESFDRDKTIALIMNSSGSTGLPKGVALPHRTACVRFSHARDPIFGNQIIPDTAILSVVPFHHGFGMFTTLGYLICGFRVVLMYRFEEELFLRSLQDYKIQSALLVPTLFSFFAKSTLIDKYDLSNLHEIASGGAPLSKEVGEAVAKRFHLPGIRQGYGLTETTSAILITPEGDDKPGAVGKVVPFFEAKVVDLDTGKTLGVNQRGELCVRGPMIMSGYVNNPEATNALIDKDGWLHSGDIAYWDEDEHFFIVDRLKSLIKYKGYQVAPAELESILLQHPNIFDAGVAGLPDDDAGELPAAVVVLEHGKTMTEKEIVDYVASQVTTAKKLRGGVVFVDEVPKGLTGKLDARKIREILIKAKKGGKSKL
Chain of Nuclear receptor subfamily 1 group I member 3 (Homo sapiens) (Q14994 whole entry, looked up): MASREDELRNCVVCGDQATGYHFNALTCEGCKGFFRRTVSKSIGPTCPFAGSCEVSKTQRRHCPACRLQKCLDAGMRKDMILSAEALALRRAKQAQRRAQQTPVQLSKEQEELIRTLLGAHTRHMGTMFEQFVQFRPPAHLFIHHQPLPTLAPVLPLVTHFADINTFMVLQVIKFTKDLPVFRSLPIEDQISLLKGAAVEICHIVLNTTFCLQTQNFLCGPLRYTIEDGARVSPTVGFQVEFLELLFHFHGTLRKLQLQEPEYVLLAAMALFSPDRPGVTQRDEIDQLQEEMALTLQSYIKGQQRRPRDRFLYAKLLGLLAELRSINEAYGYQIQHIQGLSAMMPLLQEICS

Compound	Potency [1]	Potency [2]	Potency [3]	Potency [4]	Potency [5]	Potency [6]	Potency [7]	Potency [8]	Potency [9]	Potency [10]
NCCCN(CCO)CCO	inactive	inactive	inactive	inactive	inactive	inactive	inactive			
CCCCCCCCCCCCC(=O)O	inactive	63.5 µM (active)	inactive	inactive	inactive	inactive	inactive			
C#CCOC(=O)[C@@H](C)Oc1ccc(Oc2ncc(Cl)cc2F)cc1	inactive	inactive	inactive	inactive	inactive	inactive		inactive	inactive	
CN(C)C/C=C(/c1ccc(Br)cc1)c1cccnc1	inactive	inactive	inactive			inactive	inactive			inactive
OC(CCN1CCCCC1)(c1ccccc1)C1CCCCC1 (stereo not given)	inactive	inactive			inactive	inactive		inactive		inactive
CC(C)c1cccc(C(C)C)c1NC(=O)NS(=O)(=O)c1cc(C(C)(C)O)co1	inactive	inactive	inactive			inactive	inactive			inactive
Cc1nc2ccccc2n1Cc1ccc(Cl)cc1	inactive	inactive		inactive	11.9 µM (active)	inactive				inactive
Cc1occc1S	inactive	inactive	inactive	inactive	inactive	inactive	inactive	inactive	inactive	
NCc1ccccc1	inactive	inactive	inactive	inactive	inactive	inactive	inactive	inactive		
CC[C@@H]1C[C@H](N(Cc2cc(C(F)(F)F)cc(C(F)(F)F)c2)C(C)=O)c2cc(C(F)(F)F)ccc2N1C(=O)OC(C)C	inactive	inactive	inactive	inactive	inactive					
CC1(C)[C@H]2CC[C@]1(C)[C@H](O)C2	inactive	inactive	inactive			inactive	inactive			inactive
N#CCc1cccc(C(F)(F)F)c1	inactive	inactive	inactive			inactive	inactive			inactive
C1CCC2OC2C1 (stereo not given)	inactive	inactive	inactive			inactive	inactive			inactive
C[C@@H](C1=C(CCN(C)C)Cc2ccccc21)c1ccccn1	inactive	inactive	inactive			inactive	inactive			inactive
O=S1(=O)c2cccc3cccc(c23)N1CCCN1CCN(c2ccc(F)cc2)CC1	inactive	inactive	inactive	inactive	26.6 µM (active)	inactive	inactive	inactive		
S=C(S)NCCNC(=S)S	inactive	inactive	inactive			inactive	inactive			inactive
O=C(O)[C@@H]1[C@H]2C[C@H]3c4[nH]c5ccccc5c4CCN3C[C@@H]2CC[C@@H]1O	inactive	inactive	inactive	inactive	inactive	inactive	inactive	inactive		
CC(=O)O[C@@H]1C(=O)O[C@@H]2[C@H]1OC(=O)[C@@H]2OC(C)=O	inactive	inactive	inactive			inactive	inactive			inactive
CC(C)NCC(O)COc1ccc(CC(N)=O)cc1 (stereo not given)	inactive	inactive	inactive			inactive	inactive			inactive
CCCCOC(O)CC (stereo not given)	inactive	inactive	inactive				inactive			inactive
Cc1ccc2c(ccc3ccccc32)c1	inactive	31.8 µM (active)	inactive			inactive	inactive			inactive
O=C(Cl)c1c(Cl)cccc1Cl	inactive	inactive	inactive	inactive	inactive	inactive	inactive			
CC(C)c1ccc2c(C(C)C)cc(C(C)C)c(S(=O)(=O)O)c2c1	inactive	inactive	inactive			inactive	inactive			inactive
CC(=O)OC/C=C/c1ccccc1	inactive	inactive	inactive	inactive	inactive	inactive	inactive	inactive		
COCCOCCOCCOCCOC	inactive	inactive	inactive				inactive			inactive
CCCCOCCOCCOCCOCCO	inactive	inactive	inactive			inactive	inactive			inactive
O=S(=O)(O)c1ccc(O)c2ncccc12	inactive	inactive	inactive			inactive	inactive			inactive
SC1CCCC1	inactive	inactive	inactive				inactive			inactive
